Assay results from PubChem BioAssay AID1004 (SRMLSC, 2008).
Values without a mark were called inactive. Activity calls are given as the source filed them.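 The calls were made as follows: active = viability at 10 µM of 29.74% or lower, 3 SD below the compound median; inactive = the rest.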

Experiment: viability of HCT116 lacking mutant beta-catenin – cell-based, DP diverse set, validation, pilot screen (AID 1004)
Settings: HCT116 (mutant beta-catenin deleted) viability, CellTiter-Glo, 60 h; at 10 µM; stronger effect = lower value

| Compound | viability |
| --- | --- |
| CCOC(=O)c1ncn2c1CN(C)C(=O)c1cc(F)ccc1-2 | 99.8% |
| CN=C(NC#N)NCCSCc1nc[nH]c1C | 98.3% |
| C[C@@H]1CC[C@]2(C(=O)O)CC[C@]3(C)C(=CCC4[C@@]5(C)C[C@@H](O)[C@H](O)[C@@](C)(CO)C5[C@H](O)C[C@]43C)C2[C@H]1C (stereo not given in full) | 95.4% |
| CO[C@@H]1[C@@H](OC(N)=O)[C@@H](O)[C@H](Oc2ccc3c(O)c(NC(=O)c4ccc(O)c(CC=C(C)C)c4)c(=O)oc3c2C)OC1(C)C | 99.5% |
| C/C=C1/C2C=C(C)CC1(N)c1ccc(=O)[nH]c1C2 (stereo not given) | 106% |
| COc1cc(Cc2cnc(N)nc2N)cc(OC)c1OC | 94.7% |
| COc1ccc(/C=C/c2cc(OC)cc(=O)o2)cc1 | 103% |
| CC1COC2=C1C(=O)C(=O)c1c2ccc2c1CCCC2(C)C (stereo not given) | 32.2% |
| CN1CCN(C2Cc3ccccc3Sc3ccc(S)cc32)CC1 (stereo not given) | 79.5% |
| O=c1[nH]cc(F)c(=O)[nH]1 | 58.1% |
| COC(=O)Nc1nc2ccc(C(=O)c3cccs3)cc2[nH]1 | 38.8% |
| O=C(c1ccc(OCCN2CCCCC2)cc1)c1c(-c2ccc(O)cc2)sc2cc(O)ccc12 | 86.1% |
| C=C1C(=O)[C@]23[C@H](O)[C@H]1CC[C@H]2[C@@]12COC3(O)[C@H](O)[C@@H]1C(C)(C)CC[C@@H]2O | 88% |
| C[C@H](CCC(=O)O)[C@H]1CC[C@H]2[C@@H]3CC[C@@H]4C[C@H](O)CC[C@]4(C)[C@H]3CC[C@]12C | 102% |
| COC(=O)CCc1c(C)[nH]c(C(=O)OCc2ccccc2)c1C | 100% |
| O=c1c(-c2ccc(O)cc2)coc2cc(O)cc(O)c12 | 96.7% |
| C=C(CCC12O[C@H](C(=O)O)[C@@](O)(C(=O)O)[C@](C(=O)O)(O1)[C@H](OC(=O)/C=C/[C@@H](C)C[C@@H](C)CC)[C@H]2O)[C@@H](OC(C)=O)[C@H](C)Cc1ccccc1 | 100% |
| C[C@@H]1CC2C3CCC4=CC(=O)C=CC4(C)[C@@]3(F)[C@@H](O)CC2(C)[C@@]1(O)C(=O)CO (stereo not given in full) | 99.5% |
| CO/N=C(\C(=O)N[C@@H]1C(=O)N2C(C(=O)O)=C(COC(C)=O)CS[C@H]12)c1csc(N)n1 | 96.4% |
| C[C@@H]1C[C@@H]([C@@H](C)CC2CC(=O)NC(=O)C2)C(=O)[C@@H](C)C1 | 27.8% (active) |
| Cc1cc(CC(=O)O)n(C)c1C(=O)c1ccc(Cl)cc1 | 98.7% |
| CN1C2CCC1CC(OC(=O)C(CO)c1ccccc1)C2 (stereo not given) | 97.1% |
| Clc1ccc2ncnc(NCc3ccc4c(c3)OCO4)c2c1 | 95.8% |
| COc1cc([C@@H]2c3cc4c(cc3[C@H](O)[C@H]3COC(=O)[C@H]23)OCO4)cc(OC)c1OC | 37.4% |
| CCOC(=O)c1c(N)sc(C)c1-c1ccccc1 | 108% |
| Cc1ccc2c(c1)C(=O)C1(O)CCN(c3ccccc3)C1=N2 (stereo not given) | 91% |
| CCCCCCCCCCCCCCCC(=O)OCC(O)C1OC(=O)C(O)=C1O (stereo not given) | 100% |
| COc1ccc2cc([C@H](C)C(=O)O)ccc2c1 | 96.8% |
| CC(=O)N[C@H]1C(O[C@@H]2O[C@H](C[C@@H](O)[C@H]3O[C@@H](N4CCC(=O)NC4=O)[C@H](O)[C@@H]3O)[C@H](O)[C@H](O)[C@H]2NC(=O)/C=C/CCCCCCCCCCC(C)C)OC(CO)[C@@H](O)[C@@H]1O (stereo not given in full) | 55.1% |
| CC1(C)OC2CC(=O)OCC23C1CC(=O)C1(C)C3CC[C@@]2(C)[C@H](c3ccoc3)OC(=O)C3OC312 (stereo not given in full) | 93% |
